Data taken from the supplement of paper PMC11732987, “Enantioselective OTUD7B fragment discovery through chemoproteomics screening and high-throughput optimisation” (Communications Chemistry, 2025).

Columns and labels:
Assay in all cases: log2 ratio of Biotin-Ahx-Ub-VS probe labelling (fragment/DMSO); higher = less target engagement (more negative = stronger competition), active = hit call of the paper (q ≤ 0.05, log2 ratio ≤ -1)
Conditions in all cases: compound concentration: 200 uM; treatment time: 3 h
USP42 = target: T1, USP42 (UniProt Q9H9J4)
T1 sequence (whole entry): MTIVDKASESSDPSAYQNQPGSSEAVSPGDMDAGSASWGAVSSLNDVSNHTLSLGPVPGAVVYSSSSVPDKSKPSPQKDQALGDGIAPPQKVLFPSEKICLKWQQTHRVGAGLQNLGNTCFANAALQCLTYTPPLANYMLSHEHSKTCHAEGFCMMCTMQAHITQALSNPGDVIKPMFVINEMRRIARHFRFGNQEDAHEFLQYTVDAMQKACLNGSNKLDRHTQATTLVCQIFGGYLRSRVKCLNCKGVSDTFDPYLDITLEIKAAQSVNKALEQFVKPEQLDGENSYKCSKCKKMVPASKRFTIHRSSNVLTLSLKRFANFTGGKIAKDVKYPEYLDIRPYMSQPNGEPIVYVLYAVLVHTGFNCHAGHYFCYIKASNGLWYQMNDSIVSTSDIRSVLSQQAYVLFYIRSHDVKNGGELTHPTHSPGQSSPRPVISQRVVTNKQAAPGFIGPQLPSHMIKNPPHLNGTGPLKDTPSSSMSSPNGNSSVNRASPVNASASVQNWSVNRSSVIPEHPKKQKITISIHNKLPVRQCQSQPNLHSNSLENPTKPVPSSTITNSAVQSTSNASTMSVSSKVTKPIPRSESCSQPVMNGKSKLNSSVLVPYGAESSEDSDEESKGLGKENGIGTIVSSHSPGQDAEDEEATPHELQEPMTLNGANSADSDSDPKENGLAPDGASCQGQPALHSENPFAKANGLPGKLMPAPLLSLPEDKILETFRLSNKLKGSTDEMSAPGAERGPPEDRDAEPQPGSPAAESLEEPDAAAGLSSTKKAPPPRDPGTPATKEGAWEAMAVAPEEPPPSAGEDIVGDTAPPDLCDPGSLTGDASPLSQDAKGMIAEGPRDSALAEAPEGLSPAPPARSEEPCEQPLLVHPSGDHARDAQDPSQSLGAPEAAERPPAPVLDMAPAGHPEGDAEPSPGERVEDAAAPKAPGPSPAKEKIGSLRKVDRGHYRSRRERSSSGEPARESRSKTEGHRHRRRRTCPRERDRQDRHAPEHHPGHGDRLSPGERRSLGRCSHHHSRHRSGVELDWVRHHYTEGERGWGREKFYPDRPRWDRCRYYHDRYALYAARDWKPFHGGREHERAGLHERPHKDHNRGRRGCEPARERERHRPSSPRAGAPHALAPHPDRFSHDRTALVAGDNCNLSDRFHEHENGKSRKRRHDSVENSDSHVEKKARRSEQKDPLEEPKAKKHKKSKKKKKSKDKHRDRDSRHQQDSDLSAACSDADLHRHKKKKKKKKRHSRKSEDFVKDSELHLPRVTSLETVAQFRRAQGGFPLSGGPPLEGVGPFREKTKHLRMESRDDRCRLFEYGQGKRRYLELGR
In short: (§1)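 Each value is an average log2 ratio of fragment to vehicle, tested by unpaired t-test. The underlying Spectronaut label-free quantities were global-median-normalised, and only proteins with ≥2 unique peptides were included. Triplicate HEK293T lysate samples (495 µg) were exposed to fragment at 200 µM or vehicle for 3 h, then to Biotin-Ahx-Ub-VS at 0.5 µM final for 1 h, before NeutrAvidin enrichment of labelled DUBs, LysC and trypsin digestion, and diaPASEF LC-MS/MS.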

USP46 = USP46 (UniProt P62068)
USP46, sequence (P62068 whole entry): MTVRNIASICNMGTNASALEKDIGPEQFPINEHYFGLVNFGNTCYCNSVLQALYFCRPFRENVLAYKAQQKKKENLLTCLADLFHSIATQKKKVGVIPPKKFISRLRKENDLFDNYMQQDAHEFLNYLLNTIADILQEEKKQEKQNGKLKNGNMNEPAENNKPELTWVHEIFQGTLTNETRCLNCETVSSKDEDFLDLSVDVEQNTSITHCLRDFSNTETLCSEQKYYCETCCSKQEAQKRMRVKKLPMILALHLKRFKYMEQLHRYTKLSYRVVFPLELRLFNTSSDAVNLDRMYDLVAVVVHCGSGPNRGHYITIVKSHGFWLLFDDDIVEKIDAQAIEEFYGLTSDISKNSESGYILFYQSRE
In short: as §1

USP47 = target: T2, USP47 (UniProt Q96K76)
T2 sequence (whole entry): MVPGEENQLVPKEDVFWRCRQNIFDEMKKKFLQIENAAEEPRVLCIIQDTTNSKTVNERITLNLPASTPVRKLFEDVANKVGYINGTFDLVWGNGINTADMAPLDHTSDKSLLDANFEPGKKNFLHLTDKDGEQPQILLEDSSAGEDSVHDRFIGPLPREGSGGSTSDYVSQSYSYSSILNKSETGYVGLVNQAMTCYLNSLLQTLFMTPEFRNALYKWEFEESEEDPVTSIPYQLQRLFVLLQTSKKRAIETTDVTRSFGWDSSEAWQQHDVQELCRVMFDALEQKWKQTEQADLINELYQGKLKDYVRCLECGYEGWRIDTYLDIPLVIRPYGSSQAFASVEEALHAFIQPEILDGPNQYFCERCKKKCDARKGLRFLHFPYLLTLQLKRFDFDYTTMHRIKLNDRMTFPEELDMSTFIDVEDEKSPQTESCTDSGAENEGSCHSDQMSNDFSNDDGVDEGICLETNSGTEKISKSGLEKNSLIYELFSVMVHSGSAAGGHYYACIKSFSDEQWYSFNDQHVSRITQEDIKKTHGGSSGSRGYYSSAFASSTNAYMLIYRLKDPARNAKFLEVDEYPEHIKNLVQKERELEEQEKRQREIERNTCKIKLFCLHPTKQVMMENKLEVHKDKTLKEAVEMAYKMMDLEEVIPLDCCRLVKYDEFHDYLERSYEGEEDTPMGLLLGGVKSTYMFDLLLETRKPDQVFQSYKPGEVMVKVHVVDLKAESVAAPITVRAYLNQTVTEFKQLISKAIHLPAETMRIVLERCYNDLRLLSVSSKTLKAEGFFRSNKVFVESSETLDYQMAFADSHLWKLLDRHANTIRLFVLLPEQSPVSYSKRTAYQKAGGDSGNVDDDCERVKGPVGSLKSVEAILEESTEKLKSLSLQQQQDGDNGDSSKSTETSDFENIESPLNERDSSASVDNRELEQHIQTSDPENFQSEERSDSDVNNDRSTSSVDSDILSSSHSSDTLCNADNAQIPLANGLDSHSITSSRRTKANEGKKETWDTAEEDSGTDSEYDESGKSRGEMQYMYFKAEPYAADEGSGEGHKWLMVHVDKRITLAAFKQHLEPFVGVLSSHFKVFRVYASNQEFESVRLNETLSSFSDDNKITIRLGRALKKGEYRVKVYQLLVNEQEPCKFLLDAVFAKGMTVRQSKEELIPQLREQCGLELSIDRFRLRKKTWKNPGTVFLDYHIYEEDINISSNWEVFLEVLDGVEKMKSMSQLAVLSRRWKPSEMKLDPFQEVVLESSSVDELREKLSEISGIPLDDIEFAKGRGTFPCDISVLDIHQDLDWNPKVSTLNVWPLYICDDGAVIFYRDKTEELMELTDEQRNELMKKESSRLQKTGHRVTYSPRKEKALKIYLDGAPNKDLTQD
In short: as §1

USP48 = target: T3, USP48 (UniProt Q86UV5)
T3 sequence (whole entry): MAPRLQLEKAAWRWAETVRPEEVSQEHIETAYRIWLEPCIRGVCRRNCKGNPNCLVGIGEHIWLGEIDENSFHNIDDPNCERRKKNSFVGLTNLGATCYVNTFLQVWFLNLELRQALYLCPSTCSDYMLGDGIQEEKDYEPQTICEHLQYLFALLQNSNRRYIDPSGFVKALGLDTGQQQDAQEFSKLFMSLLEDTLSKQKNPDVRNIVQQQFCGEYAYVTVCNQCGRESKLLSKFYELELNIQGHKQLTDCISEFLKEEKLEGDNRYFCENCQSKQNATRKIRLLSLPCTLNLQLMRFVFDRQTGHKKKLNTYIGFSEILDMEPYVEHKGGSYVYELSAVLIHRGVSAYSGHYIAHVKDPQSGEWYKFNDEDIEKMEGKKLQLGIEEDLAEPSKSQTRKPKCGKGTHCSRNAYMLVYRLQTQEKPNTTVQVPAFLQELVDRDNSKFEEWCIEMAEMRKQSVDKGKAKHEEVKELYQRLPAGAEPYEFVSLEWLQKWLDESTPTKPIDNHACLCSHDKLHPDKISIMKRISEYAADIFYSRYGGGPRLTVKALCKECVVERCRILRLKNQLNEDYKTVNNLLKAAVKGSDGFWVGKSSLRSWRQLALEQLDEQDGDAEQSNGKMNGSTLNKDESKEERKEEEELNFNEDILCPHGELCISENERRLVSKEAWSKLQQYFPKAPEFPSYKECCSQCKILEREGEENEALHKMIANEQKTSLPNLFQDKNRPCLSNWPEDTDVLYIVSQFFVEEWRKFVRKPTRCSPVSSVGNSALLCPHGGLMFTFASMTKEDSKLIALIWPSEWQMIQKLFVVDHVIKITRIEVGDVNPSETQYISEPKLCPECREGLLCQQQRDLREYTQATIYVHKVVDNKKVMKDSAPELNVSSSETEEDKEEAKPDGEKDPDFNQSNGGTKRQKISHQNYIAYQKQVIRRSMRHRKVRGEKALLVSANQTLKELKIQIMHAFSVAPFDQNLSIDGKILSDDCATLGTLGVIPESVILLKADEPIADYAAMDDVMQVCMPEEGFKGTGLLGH
In short: as §1

USP5 = target: T4, USP5 (UniProt P45974)
T4 sequence (whole entry): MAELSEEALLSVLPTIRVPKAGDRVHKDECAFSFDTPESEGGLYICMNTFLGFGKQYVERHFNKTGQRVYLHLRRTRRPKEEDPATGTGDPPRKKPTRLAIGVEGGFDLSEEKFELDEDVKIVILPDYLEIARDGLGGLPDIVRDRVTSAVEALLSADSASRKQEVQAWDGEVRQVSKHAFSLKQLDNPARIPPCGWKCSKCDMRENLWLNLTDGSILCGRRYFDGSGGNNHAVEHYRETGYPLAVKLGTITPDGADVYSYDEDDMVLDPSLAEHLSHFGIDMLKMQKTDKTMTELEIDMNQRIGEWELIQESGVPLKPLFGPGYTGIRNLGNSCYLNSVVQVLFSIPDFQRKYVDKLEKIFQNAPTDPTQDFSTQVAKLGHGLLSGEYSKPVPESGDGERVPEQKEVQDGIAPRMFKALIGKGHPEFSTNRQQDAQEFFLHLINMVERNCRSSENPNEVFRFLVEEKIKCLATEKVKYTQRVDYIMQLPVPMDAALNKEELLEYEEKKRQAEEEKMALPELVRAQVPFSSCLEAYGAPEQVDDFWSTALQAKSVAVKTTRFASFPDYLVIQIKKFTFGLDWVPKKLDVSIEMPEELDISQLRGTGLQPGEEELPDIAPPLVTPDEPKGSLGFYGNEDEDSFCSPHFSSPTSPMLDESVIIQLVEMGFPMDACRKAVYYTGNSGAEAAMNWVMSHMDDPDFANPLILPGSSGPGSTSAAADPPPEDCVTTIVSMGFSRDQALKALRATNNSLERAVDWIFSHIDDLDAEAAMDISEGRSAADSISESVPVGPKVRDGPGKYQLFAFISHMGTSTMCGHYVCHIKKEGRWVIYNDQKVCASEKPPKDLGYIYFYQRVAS
In short: as §1

USP54 = USP54 (UniProt Q70EL1)
USP54, sequence (Q70EL1 whole entry): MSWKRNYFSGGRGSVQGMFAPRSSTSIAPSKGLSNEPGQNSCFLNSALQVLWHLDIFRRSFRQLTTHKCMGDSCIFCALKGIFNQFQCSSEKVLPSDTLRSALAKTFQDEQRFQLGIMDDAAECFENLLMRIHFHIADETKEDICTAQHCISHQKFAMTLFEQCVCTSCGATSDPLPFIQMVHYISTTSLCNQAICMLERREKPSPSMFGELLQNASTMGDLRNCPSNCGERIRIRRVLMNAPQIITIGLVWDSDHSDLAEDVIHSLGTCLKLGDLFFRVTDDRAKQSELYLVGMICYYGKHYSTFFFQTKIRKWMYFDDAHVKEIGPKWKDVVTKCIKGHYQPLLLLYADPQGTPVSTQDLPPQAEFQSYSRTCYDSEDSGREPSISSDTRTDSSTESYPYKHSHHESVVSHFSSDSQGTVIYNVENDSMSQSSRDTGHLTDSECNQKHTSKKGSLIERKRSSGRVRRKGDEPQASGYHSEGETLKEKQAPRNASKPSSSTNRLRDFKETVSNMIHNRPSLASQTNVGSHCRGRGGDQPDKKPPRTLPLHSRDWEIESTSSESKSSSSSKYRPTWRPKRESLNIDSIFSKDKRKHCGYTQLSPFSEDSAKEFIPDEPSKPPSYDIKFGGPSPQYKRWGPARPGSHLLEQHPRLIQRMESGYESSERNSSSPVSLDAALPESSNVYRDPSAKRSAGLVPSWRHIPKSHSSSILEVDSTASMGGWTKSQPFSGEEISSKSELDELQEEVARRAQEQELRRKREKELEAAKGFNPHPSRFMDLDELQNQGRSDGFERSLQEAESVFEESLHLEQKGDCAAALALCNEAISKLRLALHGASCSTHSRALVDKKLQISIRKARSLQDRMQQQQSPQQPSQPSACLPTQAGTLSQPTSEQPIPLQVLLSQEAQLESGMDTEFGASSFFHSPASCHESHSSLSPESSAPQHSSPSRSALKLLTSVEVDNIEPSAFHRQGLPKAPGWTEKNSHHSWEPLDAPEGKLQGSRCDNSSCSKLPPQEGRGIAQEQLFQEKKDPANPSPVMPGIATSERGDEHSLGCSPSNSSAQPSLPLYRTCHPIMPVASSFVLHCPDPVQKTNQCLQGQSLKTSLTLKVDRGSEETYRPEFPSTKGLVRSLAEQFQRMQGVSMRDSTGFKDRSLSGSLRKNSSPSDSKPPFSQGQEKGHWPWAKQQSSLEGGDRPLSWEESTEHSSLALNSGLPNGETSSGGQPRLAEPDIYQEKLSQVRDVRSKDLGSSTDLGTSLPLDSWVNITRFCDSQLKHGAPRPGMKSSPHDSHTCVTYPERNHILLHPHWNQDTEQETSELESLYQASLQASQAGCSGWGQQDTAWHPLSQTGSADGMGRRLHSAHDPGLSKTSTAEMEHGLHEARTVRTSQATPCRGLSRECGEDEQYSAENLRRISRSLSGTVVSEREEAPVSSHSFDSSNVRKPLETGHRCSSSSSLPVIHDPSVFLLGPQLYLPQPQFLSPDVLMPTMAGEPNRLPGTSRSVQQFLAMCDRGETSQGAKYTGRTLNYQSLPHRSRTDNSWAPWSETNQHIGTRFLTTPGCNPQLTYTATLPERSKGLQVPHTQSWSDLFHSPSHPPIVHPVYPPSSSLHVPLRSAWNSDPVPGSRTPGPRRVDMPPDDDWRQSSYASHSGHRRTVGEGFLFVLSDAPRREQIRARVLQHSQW
In short: as §1

USP7 = USP7 (UniProt Q93009)
In short: as §1

USP8 = target: T5, USP8 (UniProt P40818)
T5 sequence (whole entry): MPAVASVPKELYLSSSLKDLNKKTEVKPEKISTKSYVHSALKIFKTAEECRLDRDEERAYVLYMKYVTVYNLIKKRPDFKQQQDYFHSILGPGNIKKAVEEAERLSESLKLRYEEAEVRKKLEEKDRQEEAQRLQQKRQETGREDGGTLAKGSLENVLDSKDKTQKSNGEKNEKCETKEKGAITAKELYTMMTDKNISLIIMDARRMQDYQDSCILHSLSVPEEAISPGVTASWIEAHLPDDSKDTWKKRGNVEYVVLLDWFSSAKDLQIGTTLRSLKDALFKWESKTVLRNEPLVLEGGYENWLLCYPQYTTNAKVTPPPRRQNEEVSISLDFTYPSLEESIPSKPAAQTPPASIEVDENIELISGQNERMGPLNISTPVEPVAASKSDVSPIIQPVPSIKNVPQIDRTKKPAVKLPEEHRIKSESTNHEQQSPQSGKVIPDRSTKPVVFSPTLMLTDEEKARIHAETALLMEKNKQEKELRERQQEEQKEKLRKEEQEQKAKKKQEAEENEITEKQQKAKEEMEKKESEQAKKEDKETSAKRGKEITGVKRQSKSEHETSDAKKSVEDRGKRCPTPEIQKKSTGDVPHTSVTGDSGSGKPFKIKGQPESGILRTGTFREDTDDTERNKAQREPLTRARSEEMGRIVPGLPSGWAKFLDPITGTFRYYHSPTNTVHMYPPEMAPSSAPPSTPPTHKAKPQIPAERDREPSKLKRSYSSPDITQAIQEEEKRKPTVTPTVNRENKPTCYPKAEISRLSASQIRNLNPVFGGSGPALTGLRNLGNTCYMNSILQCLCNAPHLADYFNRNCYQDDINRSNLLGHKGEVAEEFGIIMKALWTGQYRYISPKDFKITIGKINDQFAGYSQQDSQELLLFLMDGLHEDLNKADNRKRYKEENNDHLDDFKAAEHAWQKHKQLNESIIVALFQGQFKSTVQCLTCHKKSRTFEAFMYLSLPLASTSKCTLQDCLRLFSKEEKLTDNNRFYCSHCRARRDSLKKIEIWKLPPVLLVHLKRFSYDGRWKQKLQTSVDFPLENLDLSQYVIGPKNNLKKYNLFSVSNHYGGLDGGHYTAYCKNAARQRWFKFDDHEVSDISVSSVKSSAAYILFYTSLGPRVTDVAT
In short: as §1

USP9X = USP9X (UniProt Q93008)
USP9X, sequence (Q93008 whole entry): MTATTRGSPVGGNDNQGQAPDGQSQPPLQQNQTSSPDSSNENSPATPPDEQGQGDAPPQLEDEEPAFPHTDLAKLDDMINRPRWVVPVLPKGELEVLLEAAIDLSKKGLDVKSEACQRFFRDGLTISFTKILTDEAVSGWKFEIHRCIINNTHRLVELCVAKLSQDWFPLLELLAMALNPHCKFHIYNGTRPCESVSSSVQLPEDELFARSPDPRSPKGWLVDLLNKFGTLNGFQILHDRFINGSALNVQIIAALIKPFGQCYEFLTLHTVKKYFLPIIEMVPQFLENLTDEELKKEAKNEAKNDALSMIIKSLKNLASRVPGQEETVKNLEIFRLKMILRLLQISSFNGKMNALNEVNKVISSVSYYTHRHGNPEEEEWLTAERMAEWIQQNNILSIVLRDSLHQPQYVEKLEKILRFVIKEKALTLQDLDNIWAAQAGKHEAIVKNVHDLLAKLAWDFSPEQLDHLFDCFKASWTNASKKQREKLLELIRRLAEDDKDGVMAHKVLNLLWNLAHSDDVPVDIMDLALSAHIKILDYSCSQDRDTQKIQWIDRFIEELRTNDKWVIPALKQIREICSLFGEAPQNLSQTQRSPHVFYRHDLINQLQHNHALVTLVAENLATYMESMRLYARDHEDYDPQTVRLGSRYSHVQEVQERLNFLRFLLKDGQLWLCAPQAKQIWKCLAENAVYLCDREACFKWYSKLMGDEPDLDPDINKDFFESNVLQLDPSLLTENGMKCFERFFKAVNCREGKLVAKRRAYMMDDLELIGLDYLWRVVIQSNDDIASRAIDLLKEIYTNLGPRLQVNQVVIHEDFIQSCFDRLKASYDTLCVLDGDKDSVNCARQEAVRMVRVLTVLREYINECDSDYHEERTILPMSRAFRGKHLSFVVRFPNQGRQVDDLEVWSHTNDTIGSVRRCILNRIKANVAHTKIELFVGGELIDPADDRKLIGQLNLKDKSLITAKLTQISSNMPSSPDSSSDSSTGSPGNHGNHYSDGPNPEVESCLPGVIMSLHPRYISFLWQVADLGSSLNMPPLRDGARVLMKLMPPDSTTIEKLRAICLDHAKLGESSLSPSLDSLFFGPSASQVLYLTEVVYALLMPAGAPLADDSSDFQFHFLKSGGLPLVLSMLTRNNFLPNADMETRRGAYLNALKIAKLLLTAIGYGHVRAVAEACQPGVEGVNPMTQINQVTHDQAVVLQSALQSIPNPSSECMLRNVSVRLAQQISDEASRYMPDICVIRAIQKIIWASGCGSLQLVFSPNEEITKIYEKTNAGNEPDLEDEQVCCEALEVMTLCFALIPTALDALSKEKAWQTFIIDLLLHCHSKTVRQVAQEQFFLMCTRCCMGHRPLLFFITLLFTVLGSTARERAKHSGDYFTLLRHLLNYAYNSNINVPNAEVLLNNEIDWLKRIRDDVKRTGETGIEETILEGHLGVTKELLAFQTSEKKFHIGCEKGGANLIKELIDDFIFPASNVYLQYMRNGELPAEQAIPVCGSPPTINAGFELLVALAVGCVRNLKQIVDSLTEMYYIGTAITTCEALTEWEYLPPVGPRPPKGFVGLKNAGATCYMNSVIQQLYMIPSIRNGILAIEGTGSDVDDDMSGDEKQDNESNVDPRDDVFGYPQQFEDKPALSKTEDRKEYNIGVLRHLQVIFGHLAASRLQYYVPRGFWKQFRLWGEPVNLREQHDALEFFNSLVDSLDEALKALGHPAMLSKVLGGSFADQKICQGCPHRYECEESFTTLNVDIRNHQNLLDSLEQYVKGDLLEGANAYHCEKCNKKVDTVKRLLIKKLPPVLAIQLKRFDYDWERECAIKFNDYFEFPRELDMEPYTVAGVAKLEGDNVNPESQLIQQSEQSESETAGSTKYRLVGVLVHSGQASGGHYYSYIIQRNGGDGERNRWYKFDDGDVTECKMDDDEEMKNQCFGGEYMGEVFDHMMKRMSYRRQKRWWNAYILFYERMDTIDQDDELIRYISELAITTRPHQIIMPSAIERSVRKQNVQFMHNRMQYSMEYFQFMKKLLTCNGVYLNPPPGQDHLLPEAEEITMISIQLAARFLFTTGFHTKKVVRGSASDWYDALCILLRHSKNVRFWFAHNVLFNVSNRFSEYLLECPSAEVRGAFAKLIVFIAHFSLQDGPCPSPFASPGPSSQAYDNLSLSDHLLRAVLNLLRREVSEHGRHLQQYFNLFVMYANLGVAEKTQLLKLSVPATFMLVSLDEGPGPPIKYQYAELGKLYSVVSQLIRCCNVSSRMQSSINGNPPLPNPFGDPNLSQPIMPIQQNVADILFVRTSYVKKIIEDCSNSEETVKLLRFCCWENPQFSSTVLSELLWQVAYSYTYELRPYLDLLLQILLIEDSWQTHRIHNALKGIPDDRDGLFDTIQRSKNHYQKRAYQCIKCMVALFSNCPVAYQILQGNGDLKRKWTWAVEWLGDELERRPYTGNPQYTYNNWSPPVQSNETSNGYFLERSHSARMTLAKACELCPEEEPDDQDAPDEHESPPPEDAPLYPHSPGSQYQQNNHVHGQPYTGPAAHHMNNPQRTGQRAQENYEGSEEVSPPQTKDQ
In short: as §1

UniProt O00487 = target: UniProt O00487
UniProt O00487, sequence (O00487 whole entry): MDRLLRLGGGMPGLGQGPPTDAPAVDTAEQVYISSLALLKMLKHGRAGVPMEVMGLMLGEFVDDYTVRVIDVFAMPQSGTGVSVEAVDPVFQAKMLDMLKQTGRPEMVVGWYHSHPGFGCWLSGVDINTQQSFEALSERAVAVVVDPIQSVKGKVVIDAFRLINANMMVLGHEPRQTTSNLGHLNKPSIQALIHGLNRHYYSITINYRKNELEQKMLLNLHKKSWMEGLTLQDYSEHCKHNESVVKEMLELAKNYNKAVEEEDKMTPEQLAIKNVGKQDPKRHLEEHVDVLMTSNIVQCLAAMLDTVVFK
In short: as §1

Measured: log2 ratio of Biotin-Ahx-Ub-VS probe labelling

O=C(CCl)NCCc1cccc2ccccc12
inactive: USP42 0.608 | USP46 -0.0148 | USP47 0.102 | USP48 -0.131 | USP5 0.258 | USP54 -0.0844 | USP7 -0.217 | USP8 -0.118 | USP9X 0.0346 | UniProt O00487 0.00956
